# In the supplement of paper PMC7393113:
# Where “and” joins values, the source holds several entries; their conditions need not be identical. Equal values may be shown once. ± gives the standard deviation of the averaged measurements.
# Test system: iBMDM (immortalised mouse bone-marrow-derived macrophages), LPS-stimulated
# Test: mitochondrial superoxide (MitoSOX fluorescence) fold increase over unstimulated control; higher = more LPS-induced mitochondrial ROS (less inhibition)
# Conditions: inhibitor concentration: 500 nM, LPS: 100 ng/ml
# In short: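 Immortalised mouse bone-marrow-derived macrophages in black 96-well plates were kept in phenol-red-free 1% FCS/DMEM for 20 h, pretreated 30 min with kinase inhibitors (500 nM), loaded with 1 μM MitoSox for 10 min and then given LPS (100 ng/ml). Fluorescence at excitation/emission 510/580 nm was read on a ClarioStar plate reader every 60 min for 4 h, with wells in triplicate. Mitochondrial superoxide is given as fold induction over untreated macrophages, averaged across replicates.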
smiles,measurement,setting,value
COC(=O)Nc1ccc(-c2nc(N3CCOCC3)c3cnn(C4CCN(C(=O)OC)CC4)c3n2)cc1,mitochondrial superoxide,time after LPS: 1 h,1.14 ± 0.026
same,mitochondrial superoxide,time after LPS: 2 h,1.13 ± 0.02
same,mitochondrial superoxide,time after LPS: 4 h,1.14 ± 0.024
COc1cccc(-c2cc(=O)c3ccccc3o2)c1N,mitochondrial superoxide,time after LPS: 1 h,1.48 ± 0.098
same,mitochondrial superoxide,time after LPS: 2 h,1.57 ± 0.021
same,mitochondrial superoxide,time after LPS: 4 h,1.67 ± 0.04
C[C@@H](Oc1cc(-n2cnc3ccc(CN4CCN(C)CC4)cc32)sc1C(N)=O)c1ccccc1C(F)(F)F,mitochondrial superoxide,time after LPS: 1 h,1.12 ± 0.059
same,mitochondrial superoxide,time after LPS: 2 h,1.22 ± 0.025
same,mitochondrial superoxide,time after LPS: 4 h,1.35 ± 0.048
C=CC(=O)Nc1ccc2ncnc(Nc3cccc(Br)c3)c2c1,mitochondrial superoxide,time after LPS: 1 h,1.12 ± 0.053
same,mitochondrial superoxide,time after LPS: 2 h,1.29 ± 0.027
same,mitochondrial superoxide,time after LPS: 4 h,1.3 ± 0.061
Cc1ccc(Nc2nccc(N(C)c3ccc4c(C)n(C)nc4c3)n2)cc1S(N)(=O)=O,mitochondrial superoxide,time after LPS: 1 h,1.46 ± 0.059
same,mitochondrial superoxide,time after LPS: 2 h,1.563 ± 0.0056
same,mitochondrial superoxide,time after LPS: 4 h,1.65 ± 0.11
COc1ccc(F)c(F)c1C(=O)c1cnc(NC2CCN(S(C)(=O)=O)CC2)nc1N,mitochondrial superoxide,time after LPS: 1 h,1.28 ± 0.081
same,mitochondrial superoxide,time after LPS: 2 h,1.57 ± 0.13
same,mitochondrial superoxide,time after LPS: 4 h,1.8 ± 0.14
O=C(O)c1ccc(Nc2ncc3c(n2)-c2ccc(Cl)cc2C(c2c(F)cccc2F)=NC3)cc1,mitochondrial superoxide,time after LPS: 1 h,1.37 ± 0.045
same,mitochondrial superoxide,time after LPS: 2 h,1.45 ± 0.044
same,mitochondrial superoxide,time after LPS: 4 h,1.46 ± 0.052
C#Cc1cccc(Nc2ncnc3cc(OC)c(OCCCCCCC(=O)NO)cc23)c1,mitochondrial superoxide,time after LPS: 1 h,1.189 ± 0.011
same,mitochondrial superoxide,time after LPS: 2 h,1.2 ± 0.047
same,mitochondrial superoxide,time after LPS: 4 h,1.22 ± 0.051
COc1cc(Nc2nc3ccccc3nc2NS(=O)(=O)c2ccc(NC(=O)c3ccc(C)c(OC)c3)cc2)cc(OC)c1,mitochondrial superoxide,time after LPS: 1 h,1.17 ± 0.022
same,mitochondrial superoxide,time after LPS: 2 h,1.23 ± 0.06
same,mitochondrial superoxide,time after LPS: 4 h,1.33 ± 0.061
N#CC[C@H](C1CCCC1)n1cc(-c2ncnc3[nH]ccc23)cn1,mitochondrial superoxide,time after LPS: 1 h,1.19 and 1.09
same,mitochondrial superoxide,time after LPS: 2 h,1.29 and 1.15
same,mitochondrial superoxide,time after LPS: 4 h,1.35 and 1.29
CN1CCN(CCOc2cc(OC3CCOCC3)c3c(Nc4c(Cl)ccc5c4OCO5)ncnc3c2)CC1 [Saracatinib (AZD0530)],mitochondrial superoxide,time after LPS: 1 h,1.516 ± 0.0097
same,mitochondrial superoxide,time after LPS: 2 h,1.63 ± 0.047
same,mitochondrial superoxide,time after LPS: 4 h,1.85 ± 0.073
C=CC(=O)Nc1cccc(Nc2nc(Nc3ccc(N4CCN(C(C)=O)CC4)cc3OC)ncc2C(F)(F)F)c1,mitochondrial superoxide,time after LPS: 1 h,1.49 ± 0.069
same,mitochondrial superoxide,time after LPS: 2 h,1.49 ± 0.063
same,mitochondrial superoxide,time after LPS: 4 h,1.65 ± 0.12
"Nc1cc(C(F)(F)F)c(-c2cc(N3CCOCC3)nc(N3CCOCC3)n2)cn1 [BKM120 (NVP-BKM120, Buparlisib)]",mitochondrial superoxide,time after LPS: 1 h,1.33 ± 0.034
same,mitochondrial superoxide,time after LPS: 2 h,1.41 ± 0.024
same,mitochondrial superoxide,time after LPS: 4 h,1.53 ± 0.05
CC(C)(O)CC(=O)NCCn1ccc2ncnc(Nc3ccc(Oc4cccc(C(F)(F)F)c4)c(Cl)c3)c21,mitochondrial superoxide,time after LPS: 1 h,1.14 ± 0.019
same,mitochondrial superoxide,time after LPS: 2 h,1.37 ± 0.12
same,mitochondrial superoxide,time after LPS: 4 h,1.62 ± 0.14
CCn1c2ccccc2c2cc(Nc3ccnc(NCCCN4CCOCC4)n3)ccc21,mitochondrial superoxide,time after LPS: 1 h,1.41 ± 0.063
same,mitochondrial superoxide,time after LPS: 2 h,1.54 ± 0.086
same,mitochondrial superoxide,time after LPS: 4 h,1.67 ± 0.096
COc1ccc(CNC(=O)Nc2ncc([N+](=O)[O-])s2)cc1,mitochondrial superoxide,time after LPS: 1 h,1.47 ± 0.037
same,mitochondrial superoxide,time after LPS: 2 h,1.54 ± 0.026
same,mitochondrial superoxide,time after LPS: 4 h,1.6 ± 0.096
CN(c1ncccc1CNc1nc(Nc2ccc3c(c2)CC(=O)N3)ncc1C(F)(F)F)S(C)(=O)=O,mitochondrial superoxide,time after LPS: 1 h,1.27 and 1.06
same,mitochondrial superoxide,time after LPS: 2 h,1.34 and 1.11
same,mitochondrial superoxide,time after LPS: 4 h,1.63 and 1.11
Cc1cc(C)c(/C=C2\C(=O)Nc3ccccc32)[nH]1 [Semaxanib (SU5416)],mitochondrial superoxide,time after LPS: 1 h,1.19 ± 0.012
same,mitochondrial superoxide,time after LPS: 2 h,1.22 ± 0.029
same,mitochondrial superoxide,time after LPS: 4 h,1.3 ± 0.039
C#Cc1cccc(Nc2ncnc3cc(OCCOC)c(OCCO)cc23)c1,mitochondrial superoxide,time after LPS: 1 h,1.16 ± 0.089
same,mitochondrial superoxide,time after LPS: 2 h,1.2 ± 0.038
same,mitochondrial superoxide,time after LPS: 4 h,1.3 ± 0.14
Cc1ccc(-n2nc(C(C)(C)C)cc2NC(=O)Nc2ccc(OCCN3CCOCC3)c3ccccc23)cc1 [BIRB 796 (Doramapimod)],mitochondrial superoxide,time after LPS: 1 h,0.987 ± 0.051
same,mitochondrial superoxide,time after LPS: 2 h,1.11 ± 0.024
same,mitochondrial superoxide,time after LPS: 4 h,1.22 ± 0.032
O=C(Nc1ccc(-c2ccnc(Nc3ccc(N4CCOCC4)cc3)n2)cc1)C1CCCN1 (centres undefined),mitochondrial superoxide,time after LPS: 1 h,1.21 ± 0.058
same,mitochondrial superoxide,time after LPS: 2 h,1.232 ± 0.011
same,mitochondrial superoxide,time after LPS: 4 h,1.3 ± 0.068
O=C(NOC[C@H](O)CO)c1ccc(F)c(F)c1Nc1ccc(I)cc1F,mitochondrial superoxide,time after LPS: 1 h,1.589 ± 0.0074
same,mitochondrial superoxide,time after LPS: 2 h,1.64 ± 0.044
same,mitochondrial superoxide,time after LPS: 4 h,1.71 ± 0.083
O=C1NC(=O)/C(=C/c2ccc3c(c2)OC(F)(F)O3)S1,mitochondrial superoxide,time after LPS: 1 h,1.26 ± 0.032
same,mitochondrial superoxide,time after LPS: 2 h,1.4 ± 0.033
same,mitochondrial superoxide,time after LPS: 4 h,1.51 ± 0.068
CS(=O)(=O)c1cccc(CNc2nc(Nc3ccc4c(c3)CCC(=O)N4)ncc2C(F)(F)F)c1,mitochondrial superoxide,time after LPS: 1 h,1.2 ± 0.044
same,mitochondrial superoxide,time after LPS: 2 h,1.24 ± 0.056
same,mitochondrial superoxide,time after LPS: 4 h,1.3 ± 0.014
CN1CCN(S(=O)(=O)c2ccc(-c3cnc(N)c(C(=O)Nc4cccnc4)n3)cc2)CC1,mitochondrial superoxide,time after LPS: 1 h,1.34 ± 0.053
same,mitochondrial superoxide,time after LPS: 2 h,1.46 ± 0.031
same,mitochondrial superoxide,time after LPS: 4 h,1.63 ± 0.03
C=CC(=O)Nc1cccc(Nc2nc(Nc3ccc(Oc4ccnc(C(=O)NC)c4)cc3)ncc2F)c1,mitochondrial superoxide,time after LPS: 1 h,1.4 ± 0.018
same,mitochondrial superoxide,time after LPS: 2 h,1.49 ± 0.031
same,mitochondrial superoxide,time after LPS: 4 h,1.6 ± 0.023
Cn1c(Nc2ccc(C(F)(F)F)cc2)nc2cc(Oc3ccnc(-c4ncc(C(F)(F)F)[nH]4)c3)ccc21,mitochondrial superoxide,time after LPS: 1 h,1.13 ± 0.08
same,mitochondrial superoxide,time after LPS: 2 h,1.2 ± 0.097
same,mitochondrial superoxide,time after LPS: 4 h,1.33 ± 0.066
CS(=O)(=O)N1CCc2c(-c3cnc(N)nc3)nc(N3CCOCC3)nc21,mitochondrial superoxide,time after LPS: 1 h,1.31 ± 0.047
same,mitochondrial superoxide,time after LPS: 2 h,1.48 ± 0.024
same,mitochondrial superoxide,time after LPS: 4 h,1.55 ± 0.025
